Vif inh: HIV Vif self-association inhibitors, primary screen, imaging, HEK293T, single point; AID 602346, 2012; inhibition, % at 7.49 µM; HEK293T cells, Vif self-association by quenched fluorescence, 24 h; 340,000 tested, 0.35% active; in the data active means inhibition above about 50%, passing the limit was not always enough
CFTR F508del cor: F508del CFTR correction, initial screen, CFBE line, single point. CFBE cells, YFP halide quenching; stimulated with forskolin plus potentiator P3; % fluorescence drop versus neutral controls. activity (quench increase), % at 7.58 µM. 350,000 tested, 0.36% active. AID 720511, 2013;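 active means mean added fluorescence quench of at least 8% versus neutral control, with both replicates also reaching 8%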;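 further: cells transiently co-express mutant CFTR-F508del with the halide-sensitive YFP; corrector assay measuring rescue of mutant channel to the surface after 24 h compound exposure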
FGF22 binding: binders of human FGF22 protein, primary screen, FGF22 synaptogenesis inhibitor project, biophysical, thermal shift, single point; Fibroblast growth factor 22 (Homo sapiens), Q9HCT0; recombinant FGF22 thermal shift, SYPRO orange fluorescence; percent of sucrose octasulfate shift, DMSO zero; activity (Tm shift, normalised), % at 9.99 µM; 340,000 tested, 1.5% active; AID 651658, 2012;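 active means mean Tm shift, scaled 0 neutral to 100 positive control, at about 1.3% or above, every replicate too, limit read from the data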
Target sequence (Q9HCT0 whole entry, looked up): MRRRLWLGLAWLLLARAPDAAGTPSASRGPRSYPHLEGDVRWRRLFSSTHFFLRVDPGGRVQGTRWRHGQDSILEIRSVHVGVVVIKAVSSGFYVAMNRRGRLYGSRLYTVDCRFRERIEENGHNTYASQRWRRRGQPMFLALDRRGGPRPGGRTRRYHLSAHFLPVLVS
Starred values were filed as active, the others as inactive; ? = inconclusive; nt = no result given. Most compounds without a hit are left out; they make up all but 1.7% or so of the library.

SMILES	Vif inh	CFTR F508del cor	FGF22 binding
CCC(C)N(C(=O)COc1ccccc1C#N)C1CCS(=O)(=O)C1 (stereo not drawn)	2	-2	nt
Cc1cccc(N2CCN(C(=O)c3c(-c4ccccc4Cl)noc3C)CC2)c1C	-1	14*	0
O=C(NCCCCCNC(=O)c1ccccn1)c1ccccn1	-2	2	0
CCCC(=O)NC(NC(=S)Nc1ccc(N=Nc2ccccc2)cc1)C(Cl)(Cl)Cl (stereo not drawn)	-6	8.6*	0
Cc1cnc(N)nc1-c1ccccc1	nt	0	43*
O=[N+]([O-])c1ccc(C=NNC(=S)NN=Cc2ccc([N+](=O)[O-])cc2)cc1	-2	-4	0
O=C(c1ccc(C(F)(F)F)cc1)C1CCCN(Cc2cccn2-c2ncccn2)C1 (stereo not drawn)	-3	2	43*
Nc1ccc2c3c(cccc13)C(=O)N(c1ccccc1)C2=O	nt	33*	1
CS(=O)(=O)N1CCN(C(=O)Nc2ccccc2)CC1	-1	-2	43*
O=C(O)c1cccc(Nc2nc(N3CCOCC3)nc(N3CCOCC3)n2)c1	-2	nt	nt
C[C@H]1CN([C@@H](C)CO)C(=O)c2cc(C#CC3CC3)cnc2O[C@@H]1CN(C)C(=O)C1CCCCC1	nt	-1	nt
C[C@H]1CCCCO[C@@H](CN(C)C(=O)C2CCCCC2)[C@@H](C)CN([C@@H](C)CO)C(=O)c2cc(NC(=O)c3ccccc3)ccc2O1	nt	1	0
Cc1nn2c(COc3ccc(NC(=O)C(C)C)cc3)nnc2c2ccccc12	3	4	0
COc1cc(C(=O)NC2CCCCC2)ccc1OCc1ccc(Cl)cc1Cl	-2	-4	43*
COc1ccc(Br)cc1/C(C)=N/NC1=NCCN1	5	nt	nt
COc1nc(-c2ccccc2)cc(-c2ccc3c(c2)OCO3)c1C#N	?	17*	0
COc1ccccc1/C=C1/SC(=S)N(C(C)C(=O)NC2C=CS(=O)(=O)C2)C1=O (stereo not drawn)	55*	0	0
Cc1ccc(S(=O)(=O)N[C@@H]2CC[C@H](CC(=O)NCc3ccc(Cl)c(Cl)c3)O[C@H]2CO)cc1	nt	2	0
COc1ccc(NC(=O)N(C)C[C@H]2OCCCC[C@H](C)Oc3ccc(NC(=O)Cc4ccccc4)cc3C(=O)N([C@H](C)CO)C[C@@H]2C)cc1	nt	-1	0
O=C(c1cccc(F)c1)N1CCC2(CC1)NCCc1[nH]cnc12	4	0	0
O=C(CCCN1CCC(O)(c2ccc(Br)cc2)CC1)c1ccc(F)cc1	-9	1	0
CCC(=O)N1[C@H](CO)[C@H](c2ccc(-c3ccccc3)cc2)[C@H]1CN(CC)C(C)=O	nt	1	0
Cc1ccccc1N(CC(=O)NCCSc1ccccn1)S(=O)(=O)c1ccccc1	0	2	0
C[C@@H](NC(=O)C[C@H]1CC[C@@H](NC(=O)C2CCC2)[C@@H](CO)O1)c1ccccc1	nt	0	1
CCCC#Cc1cnc2c(c1)C(=O)N([C@@H](C)CO)C[C@H](C)[C@H](CN(C)C(=O)c1ccc(F)cc1)O2	nt	0	0
SMILES	Vif inh	CFTR F508del cor	FGF22 binding
CC1CCC(NC(=O)N(CCCl)N=O)CC1 (stereo not drawn)	59*	-4	0
C[C@@H]1CN([C@H](C)CO)C(=O)CCCn2nncc2CO[C@@H]1CN(C)C(=O)Nc1ccc2c(c1)OCCO2	nt	-1	0
CCCCn1c(N)c(N(CC)C(=O)c2cc(S(=O)(=O)N3CCN(CC)CC3)ccc2Cl)c(=O)[nH]c1=O	1	-4	0
COc1ccc(-n2c(SCC(=O)Nc3cccc(C(=O)O)c3)nnc2-c2ccco2)cc1	15	2	-1
CN(C)C(=O)C[C@@H]1CC[C@@H]2[C@H](COC[C@H](O)CN2C(=O)C2CC2)O1	nt	-2	0
Cc1noc(C)c1S(=O)(=O)Nc1ccc2c(c1)C(=O)N([C@H](C)CO)C[C@H](C)[C@H](CN(C)C(=O)c1ccccc1)OCCCC[C@@H](C)O2	nt	-4	nt
Cc1ccc(S(=O)(=O)Nc2ccc3c(c2)C(=O)N([C@H](C)CO)C[C@@H](C)[C@@H](CN(C)S(=O)(=O)c2ccc(Cl)cc2)OCCCC[C@@H](C)O3)cc1	nt	1	25*
CC(=O)Nc1ccc2c(c1)C(=O)N(C)[C@@H]1CC[C@H](CC(=O)NCc3ccc(F)cc3)O[C@@H]1CO2	nt	-1	0
O=C(Nc1cc(F)ccc1F)N1CC(=O)N2[C@@H](CO)[C@H](c3ccc(C#CC4CCCCC4)cc3)[C@@H]2C1	nt	9.9*	0
Cc1ccc(C(=O)NN2C(=O)c3ccc(S(=O)(=O)c4ccc(C(=O)O)cc4)cc3C2=O)cc1	-6	3	0
C[C@@H]1CN([C@H](C)CO)C(=O)c2cc(NC(=O)Nc3ccccc3)ccc2O[C@@H]1CN(C)S(=O)(=O)c1ccccc1	nt	1	0
CN(C)C(=O)C[C@H]1CC[C@H]2[C@@H](COc3ccc(NC(=O)c4ccc(F)cc4)cc3C(=O)N2C)O1	nt	nt	0
COCCNc1nc(-c2cc(C)n(CCc3ccc(OC)cc3)c2C)cs1	14	1	43*
Cc1cccc(NC(=O)CN2C(=O)S/C(=C\c3cccn3-c3cccc(C(=O)O)c3)C2=O)c1	-10	-1	43*
Cc1noc(C)c1S(=O)(=O)Nc1ccc2c(c1)C(=O)N([C@H](C)CO)C[C@@H](C)[C@@H](CN(C)CC1CCCCC1)OCCCC[C@@H](C)O2	nt	2	0
O=C(CCCCCN1C(=O)c2ccccc2C1=O)Nc1ccccc1	6	nt	nt
O=[N+]([O-])c1cc(CN2CCN(c3ccccc3)CC2)c(O)c2ncccc12	-8	nt	43*
C[C@H]1CN([C@@H](C)CO)C(=O)c2cccc(NS(=O)(=O)c3cn(C)cn3)c2O[C@H]1CN(C)S(=O)(=O)c1ccccc1	nt	2	0
Cc1noc(C)c1S(=O)(=O)Nc1ccc2c(c1)CC(=O)N([C@H](C)CO)C[C@H](C)[C@H](CN(C)C(=O)Nc1ccc(F)cc1)O2	nt	0	0
OC[C@H]1[C@@H](c2ccc(-c3ccccc3F)cc2)[C@H]2CN(Cc3cccnc3)CCCCN21	nt	-2	0
C[C@@H]1CN([C@H](C)CO)C(=O)CCCn2cc(nn2)CO[C@@H]1CN(C)Cc1cccc(O)c1	nt	2	0
CC1(C)Cc2c(c(-c3ccco3)nc3sc4c(NCCN5CCOCC5)ncnc4c23)CO1	1	9.7*	0
CC(C)CC(=O)N1CCN(S(=O)(=O)c2ccc(Cl)cc2)CC1	3	1	43*
Cc1noc(C)c1NC(=O)Nc1ccc2c(c1)C(=O)N([C@H](C)CO)C[C@@H](C)[C@H](CN(C)C)OCCCC[C@@H](C)O2	nt	-1	0
C[C@@H]1CN([C@@H](C)CO)C(=O)c2cc(C#CC(C)(C)O)cnc2O[C@H]1CN(C)C(=O)c1ccccc1F	nt	2	0
SMILES	Vif inh	CFTR F508del cor	FGF22 binding
COc1ccc2nc(SCC(=O)Nc3ccc(S(=O)(=O)N4CCCC4)cc3)c(C#N)cc2c1	-13	nt	nt
COCCOc1ccc(C(F)(F)F)cc1NC(=O)c1ccc(C)cc1	3	nt	nt
CN(Cc1ccccc1)C(=O)C1CCN(S(=O)(=O)c2ccc3nc4c(c(C(=O)O)c3c2)CCCC4)CC1	69*	0	-1
Fc1ccc2nc(C3CCN(Cc4nc(CC5CC5)no4)CC3)[nH]c2c1	-4	8.6*	0
Cc1nc(C(=O)Nc2ccccc2)sc1C1(C)CC(c2cccnc2)=NO1 (stereo not drawn)	16	0	0
Cc1noc(C)c1CSCC(=O)N(C)CC(=O)Nc1ccc(Cl)c(Cl)c1	-9	-4	0
